From PubChem BioAssay AID1159580 (chemical genetic matrix, 2015)
Values joined by “and” are separate entries in the source; they are usually repeats but may differ in a detail not shown here. Identical values can stand only once. Among all 5,500 compounds or so, about 2,000 (36%) were called active. About 18% were inconclusive and are not listed. Cut-off read from the data, not from the text of the source: active = normalized growth mostly below about 0.91 (no sharp cut-off); inconclusive = no clear call, values can overlap the other calls; inactive = mostly above about 0.92. The list shows a part of the results.

Assay: chemical genetic growth profiling, strain panel (AID 1159580);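 note: tested at 20 µM; growth read once vehicle control cultures reached saturation at 30 °C; 1 = growth at the plate median or of vehicle wells; lower values mean less growth of the strain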
Details: S. cerevisiae deletion strains, growth OD
[1] = locus YPL241C, strain CIN2, stronger effect = lower value

Measured: normalized growth

CC(=O)OCC[N+](C)(C)C
inactive: locus YAL013W, strain DEP1, stronger effect = lower value 1.01 | locus YAL021C, strain ccr4, stronger effect = lower value 1.03 | locus YAL030W, strain snc1, stronger effect = lower value 1.02 | locus YBL061C, strain skt5, stronger effect = lower value 1.03 | locus YBR009C, strain hhf1, stronger effect = lower value 1.08 | locus YBR021W, strain FUR4, stronger effect = lower value 1.06 | locus YBR023C, strain chs3, stronger effect = lower value 1.05 | locus YBR171W, strain sec66, stronger effect = lower value 0.999 | locus YBR229C, strain ROT2, stronger effect = lower value 1.01 | locus YBR231C, strain swc5, stronger effect = lower value 1.03 | locus YBR279W, strain paf1, stronger effect = lower value 1.04 | locus YCL011C, strain gbp2, stronger effect = lower value 1.07 | locus YCL016C, strain dcc1, stronger effect = lower value 1.05 | locus YCL029C, strain bik1, stronger effect = lower value 1.04 | locus YCL069W, strain vba3, stronger effect = lower value 1.03 | locus YCR088W, strain abp1, stronger effect = lower value 1.02 | locus YDL005C, strain med2, stronger effect = lower value 1 | locus YDL035C, strain GPR1, stronger effect = lower value 0.961 | locus YDL040C, strain nat1, stronger effect = lower value 1.02 | locus YDL074C, strain BRE1, stronger effect = lower value 0.965 | locus YDL101C, strain DUN1, stronger effect = lower value 0.985 | locus YDL134C, strain PPH21, stronger effect = lower value 0.986 | locus YDL185W, strain tfp1, stronger effect = lower value 0.969 | locus YDL192W, strain arf1, stronger effect = lower value 1.02 | locus YDR001C, strain nth1, stronger effect = lower value 1.01 | locus YDR069C, strain doa4, stronger effect = lower value 1 | locus YDR101C, strain arx1, stronger effect = lower value 1.07 | locus YDR162C, strain NBP2, stronger effect = lower value 0.948 | locus YDR297W, strain sur2, stronger effect = lower value 1.02 | locus YDR318W, strain mcm21, stronger effect = lower value 1.01 | locus YDR334W, strain swr1, stronger effect = lower value 1.03 | locus YDR335W, strain msn5, stronger effect = lower value 1 | locus YDR388W, stronger effect = lower value 1.02 | locus YDR392W, strain spt3, stronger effect = lower value 1.13 | locus YDR502C, strain sam2, stronger effect = lower value 1.01 | locus YEL003W, strain gim4, stronger effect = lower value 1.01 | locus YEL037C, strain rad23, stronger effect = lower value 1.03 | locus YEL061C, strain CIN8 (second series), stronger effect = lower value 1.03 | locus YEL061C, strain CIN8, stronger effect = lower value 0.993 | locus YER015W, strain faa2, stronger effect = lower value 1.07 | locus YER016W, strain bim1, stronger effect = lower value 1.02 | locus YER110C, stronger effect = lower value 1.01 | locus YER111C, strain swi4, stronger effect = lower value 1.02 | locus YER155C, strain BEM2 (second series), stronger effect = lower value 1.11 | locus YER155C, strain BEM2, stronger effect = lower value 1.02 | locus YER167W, strain BCK2, stronger effect = lower value 1.01 | locus YFR010W, strain ubp6, stronger effect = lower value 1.01 | locus YGL078C, strain dbp3, stronger effect = lower value 1.03 | locus YGL086W, strain mad1, stronger effect = lower value 1.01 | locus YGL167C, strain pmr1, stronger effect = lower value 1.01 | locus YGL173C, strain kem1, stronger effect = lower value 1.02 | locus YGL227W, strain vid30, stronger effect = lower value 1.02 | locus YGL240W, strain doc1, stronger effect = lower value 1.11 | locus YGL248W, strain PDE1, stronger effect = lower value 0.99 | locus YGL253W, strain hxk2, stronger effect = lower value 1.03 | locus YGR135W, strain pre9, stronger effect = lower value 0.996 | locus YGR252W, strain gcn5, stronger effect = lower value 0.943 | locus YHR013C, strain ard1, stronger effect = lower value 1.11 | locus YHR027C, strain rpn1, stronger effect = lower value 1.02 | locus YHR030C, strain SLT2, stronger effect = lower value 1.01 and 1.08 | locus YHR079C, strain IRE1 (second series), stronger effect = lower value 1.02 | locus YHR079C, strain IRE1, stronger effect = lower value 1.1 | locus YHR094C, strain hxt1, stronger effect = lower value 1.02 | locus YHR129C, strain ARP1, stronger effect = lower value 1.01 | locus YHR142W, strain chs7, stronger effect = lower value 1.1 | locus YHR200W, strain rpn10, stronger effect = lower value 1.02 | locus YIL066C, strain RNR3, stronger effect = lower value 0.988 | locus YIL073C, strain SPO22, stronger effect = lower value 0.973 | locus YIL125W, strain kgd1, stronger effect = lower value 1.03 | locus YIR030C, strain dcg1, stronger effect = lower value 1.06 | locus YJL092W, strain hpr5, stronger effect = lower value 1.02 | locus YJL095W, strain BCK1 (second series), stronger effect = lower value 1.02 | locus YJL095W, strain BCK1, stronger effect = lower value 0.928 and 1.07 | locus YJL115W, strain asf1, stronger effect = lower value 1.03 | locus YJL129C, strain trk1, stronger effect = lower value 1.09 | locus YJL134W, strain LCB3, stronger effect = lower value 1.02 | locus YJL154C, strain vps35, stronger effect = lower value 1.03 | locus YJL164C, strain tpk1, stronger effect = lower value 1.05 | locus YJL166W, strain qcr8, stronger effect = lower value 1.04 | locus YJL168C, strain set2, stronger effect = lower value 1.03 | locus YJL187C, strain SWE1 (second series), stronger effect = lower value 0.951 | locus YJL187C, strain SWE1, stronger effect = lower value 1.02 | locus YJR043C, strain POL32, stronger effect = lower value 0.994 | locus YJR066W, strain TOR1, stronger effect = lower value 1.03 | locus YJR075W, strain HOC1, stronger effect = lower value 0.978 | locus YKL009W, strain mrt4, stronger effect = lower value 0.945 | locus YKL068W, stronger effect = lower value 1.01 | locus YKL085W, strain MDH1 (second series), stronger effect = lower value 1.01 | locus YKL085W, strain MDH1, stronger effect = lower value 1.01 | locus YKL160W, strain elf1, stronger effect = lower value 1.03 | locus YKR001C, strain vps1, stronger effect = lower value 0.975 | locus YKR026C, strain gcn3, stronger effect = lower value 1.03 | locus YKR091W, strain srl3, stronger effect = lower value 1.02 | locus YLL001W, strain dnm1, stronger effect = lower value 1.02 | locus YLL026W, stronger effect = lower value 1.03 | locus YLL041C, strain sdh2, stronger effect = lower value 1.02 | locus YLR027C, strain aat2, stronger effect = lower value 1.02 | locus YLR039C, strain RIC1, stronger effect = lower value 0.756 | locus YLR058C, strain SHM2, stronger effect = lower value 0.972 | locus YLR102C, strain apc9, stronger effect = lower value 1.01 | locus YLR113W, strain HOG1, stronger effect = lower value 1.14 | locus YLR258W, strain gsy2, stronger effect = lower value 1.04 | locus YLR262C, strain YPT6, stronger effect = lower value 0.801 | locus YLR268W, strain sec22, stronger effect = lower value 0.967 | locus YLR320W, strain mms22, stronger effect = lower value 1.1 | locus YLR330W, strain CHS5, stronger effect = lower value 0.998 | locus YLR342W, strain FKS1 (second series), stronger effect = lower value 0.986 | locus YLR342W, strain FKS1, stronger effect = lower value 1.01 | locus YLR357W, strain rsc2, stronger effect = lower value 1.12 | locus YLR370C, strain arc18, stronger effect = lower value 1.03 | locus YLR371W, strain rom2, stronger effect = lower value 1.08 | locus YLR384C, strain iki3, stronger effect = lower value 1.02 | locus YLR418C, strain cdc73, stronger effect = lower value 0.99 | locus YML016C, strain PPZ1, stronger effect = lower value 0.993 | locus YML032C, strain rad52, stronger effect = lower value 0.918 | locus YML120C, strain ndi1, stronger effect = lower value 1.04 | locus YML124C, strain tub3, stronger effect = lower value 1 | locus YMR058W, strain fet3, stronger effect = lower value 1.05 | locus YMR078C, strain ctf18, stronger effect = lower value 1.02 | locus YMR125W, strain sto1, stronger effect = lower value 1.05 | locus YMR129W, stronger effect = lower value 1.02 | locus YMR205C, strain PFK2, stronger effect = lower value 1.08 | locus YMR223W, strain ubp8, stronger effect = lower value 0.978 | locus YMR231W, strain pep5, stronger effect = lower value 0.993 | locus YMR307W, strain GAS1, stronger effect = lower value 1.07 | locus YNL067W, strain RPL9B, stronger effect = lower value 0.961 | locus YNL071W, strain lat1, stronger effect = lower value 1.04 | locus YNL183C, strain NPR1, stronger effect = lower value 1.04 | locus YNL209W, strain ssb2, stronger effect = lower value 1.02 | locus YNL233W, strain BNI4, stronger effect = lower value 0.973 | locus YNL250W, strain rad50, stronger effect = lower value 1.02 | locus YNL271C, strain bni1, stronger effect = lower value 1.01 | locus YNL298W, strain CLA4, stronger effect = lower value 1.01 | locus YNL307C, strain MCK1, stronger effect = lower value 1.03 | locus YNL322C, strain KRE1 (second series), stronger effect = lower value 1.07 | locus YNL322C, strain KRE1, stronger effect = lower value 1.02 | locus YNR049C, strain mso1, stronger effect = lower value 1.01 | locus YNR052C, strain pop2, stronger effect = lower value 1.02 | locus YOL012C, strain htz1 1.26 | locus YOL147C, strain pex11, stronger effect = lower value 1.03 | locus YOR001W, strain rrp6, stronger effect = lower value 0.99 | locus YOR061W, strain CKA2, stronger effect = lower value 0.994 | locus YOR069W, strain VPS5, stronger effect = lower value 1.01 | locus YOR070C, strain gyp1, stronger effect = lower value 1.02 | locus YOR080W, strain dia2, stronger effect = lower value 1.02 | locus YOR083W, strain WHI5, stronger effect = lower value 1.05 | locus YOR106W, strain vam3, stronger effect = lower value 1.08 | locus YOR136W, strain idh2, stronger effect = lower value 1.02 | locus YOR184W, strain ser1, stronger effect = lower value 0.988 | locus YOR231W, strain MKK1, stronger effect = lower value 1.08 | locus YOR265W, strain rbl2, stronger effect = lower value 1.02 | locus YOR290C, strain snf2, stronger effect = lower value 1.06 | locus YOR316C, strain cot1, stronger effect = lower value 1.01 | locus YPL051W, strain arl3, stronger effect = lower value 1.05 | locus YPL055C, strain LGE1, stronger effect = lower value 0.982 | locus YPL078C, strain atp4, stronger effect = lower value 1.04 | locus YPL106C, strain sse1, stronger effect = lower value 1.02 | locus YPL240C, strain hsp82, stronger effect = lower value 1.01 | [1] 1 | locus YPR119W, strain clb2, stronger effect = lower value 1.01 | locus YPR163C, strain tif3, stronger effect = lower value 1.01 | locus YPR167C, strain met16, stronger effect = lower value 1.03 | strain wtn01, stronger effect = lower value 0.996
active: locus YAL026C, strain drs2, stronger effect = lower value 1.1 [resistant] | locus YDR137W, strain rgp1, stronger effect = lower value 1.55 [resistant] | locus YDR159W, strain sac3, stronger effect = lower value 1.15 [resistant] | locus YDR195W, strain ref2 1.21 [resistant] | locus YLR221C, strain rsa3, stronger effect = lower value 1.1 [resistant] | locus YLR262C, strain YPT6 (second series), stronger effect = lower value 1.27 [resistant] | locus YNL248C, strain rpa49, stronger effect = lower value 1.12 [resistant] | locus YOR144C, strain elg1, stronger effect = lower value 1.09 [resistant] | locus YOR270C, strain vph1, stronger effect = lower value 0.749 | locus YPL256C, strain CLN2, stronger effect = lower value 1.24 [resistant] | locus YPR141C, strain kar3, stronger effect = lower value 1.09 [resistant]

C[N+](C)(C)CCOC(=O)CBr
inactive: locus YDR363W, strain ESC2, stronger effect = lower value 1.05 | locus YER002W, strain NOP16, stronger effect = lower value 1 | locus YGR078C, strain PAC10, stronger effect = lower value 1.02 | locus YMR263W, strain SAP30, stronger effect = lower value 1.01 | locus YNL153C, strain GIM3, stronger effect = lower value 1.07 | locus YNL175C, strain NOP13, stronger effect = lower value 1.02 | locus YNL197C, strain WHI3, stronger effect = lower value 0.985 | locus YNL224C, strain SQS1, stronger effect = lower value 1.01 | locus YOR083W, strain WHI5 (second series), stronger effect = lower value 1.05 | [1] 1.01
active: locus YDR150W, strain NUM1, stronger effect = lower value 1.06 [resistant]
